Sampled rows, rich in hits. Any-hit rate of the full collection: about 14%.
USP8 inh: inhibitors of human USP8 deubiquitinase; Ubiquitin carboxyl-terminal hydrolase 8 (Homo sapiens), P40818; purified USP8, Ub-rhodamine cleavage fluorescence, 30 min; inhibition, % at 20 µM; 47,000 compounds, 4.2% hits
Target sequence (P40818 whole entry, looked up): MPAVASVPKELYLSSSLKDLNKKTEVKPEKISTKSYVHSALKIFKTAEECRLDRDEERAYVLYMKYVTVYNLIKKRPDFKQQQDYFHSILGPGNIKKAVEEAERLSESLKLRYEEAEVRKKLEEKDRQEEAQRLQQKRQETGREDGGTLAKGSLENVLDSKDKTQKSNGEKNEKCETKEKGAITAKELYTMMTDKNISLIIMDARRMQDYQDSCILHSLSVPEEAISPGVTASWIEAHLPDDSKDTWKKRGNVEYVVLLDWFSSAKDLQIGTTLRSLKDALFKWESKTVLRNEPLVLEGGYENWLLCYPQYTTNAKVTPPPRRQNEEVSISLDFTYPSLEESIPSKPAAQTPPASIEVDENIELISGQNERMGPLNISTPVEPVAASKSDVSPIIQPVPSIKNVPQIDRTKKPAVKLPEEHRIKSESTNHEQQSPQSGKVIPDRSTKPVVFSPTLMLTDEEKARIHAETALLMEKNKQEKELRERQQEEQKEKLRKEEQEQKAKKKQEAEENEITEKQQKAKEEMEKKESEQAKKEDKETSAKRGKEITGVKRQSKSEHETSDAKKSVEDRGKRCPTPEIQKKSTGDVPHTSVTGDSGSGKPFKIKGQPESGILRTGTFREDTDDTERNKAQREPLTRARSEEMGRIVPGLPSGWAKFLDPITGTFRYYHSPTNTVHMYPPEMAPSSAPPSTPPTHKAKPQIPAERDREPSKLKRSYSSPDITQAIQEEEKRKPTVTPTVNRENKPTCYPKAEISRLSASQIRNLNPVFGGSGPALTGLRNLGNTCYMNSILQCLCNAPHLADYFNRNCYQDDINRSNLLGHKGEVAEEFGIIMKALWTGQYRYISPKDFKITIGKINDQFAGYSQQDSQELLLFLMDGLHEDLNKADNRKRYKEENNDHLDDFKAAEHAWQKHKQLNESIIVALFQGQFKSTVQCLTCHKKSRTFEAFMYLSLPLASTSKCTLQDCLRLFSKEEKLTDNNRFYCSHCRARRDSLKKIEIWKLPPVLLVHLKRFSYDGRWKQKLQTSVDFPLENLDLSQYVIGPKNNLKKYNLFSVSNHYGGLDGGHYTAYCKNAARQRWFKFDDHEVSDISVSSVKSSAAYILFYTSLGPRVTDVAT
USP10 inh: inhibitors of human USP10 deubiquitinase. Ubiquitin carboxyl-terminal hydrolase 10 (Homo sapiens), Q14694. purified USP10, Ub-rhodamine fluorescence, 60 min. inhibition, % at 20 µM. 47,000 compounds, 1.1% hits. AID 1645856, 2021
USP28 block: inhibitors of human USP28 deubiquitinase; inhibition, % at 25 µM; AID 1645857, 2021; purified USP28, Ub-rhodamine cleavage fluorescence, 30 min; 47,000 compounds, 3% hits
USP30 inh: inhibitors of human USP30 deubiquitinase | inhibition, % at 25 µM | Ubiquitin carboxyl-terminal hydrolase 30 (Homo sapiens), Q70CQ3 | purified USP30, Ub-rhodamine cleavage fluorescence | 47,000 compounds, 5.3% hits
USP17 block: inhibitors of human USP17 deubiquitinase | purified USP17, Ub-rhodamine cleavage fluorescence, 3 h | inhibition, % at 50 µM | 47,000 compounds, 6.5% hits | AID 1645855, 2021
Numbers without * were called inactive; / = no result given. Cut-off read from the data, not from the text of the source: active = inhibition above about 30%; inactive = the rest.

SMILES | USP8 inh | USP10 inh | USP28 block | USP30 inh | USP17 block
O=C(COC(=O)C1(c2ccccc2F)CCCC1)Nc1ccc2c(c1)OCO2 | 43.8* | 16.4 | 20.6 | 37.3* | 41.0*
Cc1ccccc1NC(=O)Cn1c(=O)n(-c2ccc(CC(=O)NCCc3ccccc3)cc2)c(=O)c2sccc21 | 84.3* | 51.0* | 4.9 | -0.6 | 24.2
CC(C)c1cc(NCc2ccco2)n2nc(-c3cccnc3)nc2n1 | 8.6 | 0.8 | 16.1 | 36.6* | 31.3*
O=C(CSc1nc2ccccc2[nH]1)Nc1ccc2c(c1)OCCO2 | 3.5 | 23.7 | 45.8* | -65.9 | 0.1
C=C1C(=O)OC(CCCCC)C1C(=O)O (centres undefined) | 6.5 | 7.2 | 35.9* | 8.0 | -35.8
Cc1c(CC(=O)N2CCN(c3ccc(Cl)cc3)CC2)c(=O)oc2cc(O)c(Cl)cc12 | 41.4* | 5.6 | 6.8 | 35.3* | 18.5
COc1ccc(-c2nc(-c3ccccc3)[nH]c2S(=O)(=O)CC(=O)Nc2ccc(F)cc2)cc1 | 23.8 | 14.1 | 20.1 | 22.0 | 35.6*
COc1ccc(N(CC(=O)Nc2ccc(OC)c(OC)c2)S(=O)(=O)c2c(C)nn(C)c2C)cc1 | -12.2 | 3.4 | 4.0 | 40.7* | 23.4
Cc1noc(C)c1-c1ccc(S(=O)(=O)Nc2ccccc2)cc1 | 28.7 | 3.3 | 12.0 | 30.1* | 8.4
O=C(NC1CC1)C1CCN(c2nc3ccc(-c4cccnc4)nc3s2)CC1 | -12.8 | -1.9 | 0.0 | 0.2 | -1.5
c1cncc(-c2cnc3sc(NCC4CCOCC4)nn23)c1 | 0.1 | 3.8 | -5.7 | -0.5 | -1.6
Cc1ccc(CNC(=O)CCn2cnc3c(-c4ccccc4)noc3c2=O)cc1 | -2.7 | 0.3 | 5.9 | 27.8 | 14.1
COc1cccc(N2CCN(C(=O)c3cc(-c4ccncc4)n[nH]3)CC2)c1 | -0.4 | 0.1 | 7.1 | 15.0 | 12.8
Cn1nc(-c2nc(-c3ccccc3)no2)c2c1CCN(C(=O)C1CCCC1)C2 | 5.8 | -0.6 | -6.2 | -14.9 | 64.2*
O=S1(=O)C[C@H](NCCc2ccc(F)cc2)[C@@H](S(=O)(=O)c2ccccc2)C1 | 17.4 | 0.1 | 13.4 | 20.7 | 10.5
CCC(=O)Nc1nc2cc(NC(=O)c3cc(OC)c(OC)c(OC)c3)ccc2s1 | 0.4 | -0.4 | -22.8 | -130.1 | -43.5
COc1ccccc1NC(=O)CCc1nc(-c2ccccc2)no1 | -5.6 | -0.4 | 13.2 | 9.4 | 9.2
O=C(NCc1noc(COc2ccccc2)n1)c1ccc(F)c(F)c1 | 1.4 | 0.1 | / | / | -14.1
O=C(Nc1ccc2c(c1)OCO2)c1ccc2noc(-c3ccc(Cl)cc3)c2c1 | 5.1 | 11.4 | 16.7 | 10.5 | 37.5*
CCCCCC(=O)N1CCC(=O)N(C)C[C@H]2CN(C)c3ccccc3[C@@H]21 | 26.0 | -3.4 | -1.9 | -15.9 | 2.7
Cc1cccc(Nc2nc(N3CCCCC3)nc(N3CCCCC3)n2)c1 | 18.1 | 4.8 | 6.9 | 30.2* | 0.4
CN1C(=O)c2cc(NC(=O)c3ccccc3Cl)ccc2Oc2ccccc21 | 0.3 | 9.2 | 79.8* | 9.2 | 2.0
COc1ccc(C2c3c(-c4ccccc4O)n[nH]c3C(=O)N2CCc2ccc(OC)c(OC)c2)cc1 (centres undefined) | 61.0* | 13.9 | -3.3 | 5.0 | 27.5
c1cncc(-c2nc(N3CCc4ccccc4C3)c3c4c(sc3n2)CCCC4)c1 | 10.1 | 1.0 | -3.8 | 6.0 | 1.2
Cc1cc(C)n(-c2cc(C(=O)N3CCC(c4ncc(C(N)=O)c(C)n4)CC3)ccc2F)n1 | 3.5 | -1.3 | 0.6 | 8.3 | 0.7
SMILES | USP8 inh | USP10 inh | USP28 block | USP30 inh | USP17 block
Cc1ccccc1C(=O)Nc1cccc(SC(C(=O)Nc2ccc(O)c(C(=O)O)c2)c2ccccc2)c1 (centres undefined) | 2.3 | 12.7 | 15.3 | 38.2* | 28.2
CCc1cc(OCC(=O)NC(c2ccccc2)c2ccccc2)ccc1Cl | 22.7 | 11.2 | 4.2 | 8.3 | 18.9
Cc1ccc(-c2cc(C(=O)Nc3cc(C)ccc3C)[nH]n2)c(O)c1 | -11.8 | -1.6 | -4.7 | -39.7 | 33.7*
O=S(=O)(NCCC1=CCCCC1)c1ccccc1C(F)(F)F | 19.9 | 6.0 | 23.3 | 1.9 | 24.4
CCCNc1cc(-c2ccccc2)nc2nc(-c3cccnc3)nn12 | 4.3 | 2.2 | 4.9 | 29.8 | 54.3*
Cn1c(=O)c2c(nc(SCc3nnc(-c4ccccc4)o3)n2Cc2ccc(F)cc2)n(C)c1=O | -37.3 | 1.3 | 33.0* | 62.7* | 59.1*
CNC(=O)C(NC(=O)OCc1ccccc1)SC(C)C (centres undefined) | 2.2 | 0.7 | -6.1 | -4.2 | -13.3
Cc1ccc(CN2C[C@@H]3[C@@H](C(=O)NCC(C)C)CCS(=O)(=O)[C@@H]3C2)cc1 | -8.9 | 2.2 | 7.9 | 1.5 | -7.6
COc1ccc(CCNC(=O)C(=O)NCc2ccc(Cl)cc2)cc1OC | -9.0 | 1.5 | 16.7 | 24.5 | 40.9*
Cc1nnc(NCc2cccnc2)c2c1nnn2Cc1ccc(F)cc1 | -11.1 | -3.6 | 34.3* | 6.1 | 10.7
CC(C)c1cccc(NC(=O)c2nc(N3CCOCC3)c3cnn(C)c3n2)c1 | -4.1 | 0.0 | -7.6 | -9.0 | -8.2
CC[C@H]1OC(=O)[C@H](C)[C@@H](O)[C@H](C)[C@@H](O)[C@](C)(O)C[C@@H](C)C(=O)[C@H](C)[C@@H](O)[C@H]1C | 0.0 | -1.8 | 7.1 | 12.7 | 0.0
Cc1ccccc1C(=O)Nc1ccc2c(c1)Sc1ncccc1C(=O)N2C | 10.1 | -6.4 | -7.3 | -50.6 | 5.2
Cc1cccc(NC(=O)Cn2c(=O)n(Cc3ccc(F)cc3)c(=O)c3sccc32)c1 | 4.0 | 18.3 | 14.5 | 35.3* | 68.6*
COc1ccccc1C1=NS(=O)(=O)N(C)C(C(=O)NCC23CC4CC(CC(C4)C2)C3)=C1 | 4.2 | 9.6 | -2.6 | 14.4 | 3.5
Cc1ccc(NC2=NC(c3ccco3)n3c(nc(C)cc3=O)N2)c(C)c1 (centres undefined) | -8.0 | 11.7 | 21.7 | 62.0* | 40.2*
CCN1C(=O)[C@H]2CN(C(C)=O)C[C@H]2C12CCN(S(=O)(=O)c1ccc(C)cc1)CC2 | -55.6 | -0.5 | 0.5 | 9.0 | -2.8
O=c1ccc(-c2nc(C3CC3)no2)cn1Cc1c(F)cccc1Cl | -5.5 | -1.6 | 8.2 | 3.3 | 4.1
Cc1nnc(SCC(=O)Nc2ccc(Cl)c(Cl)c2)c2ccccc12 | 3.5 | 1.4 | -9.5 | -12.7 | -17.2
CCC(=O)c1cn(CC(=O)Nc2cccc(C)c2)c2ccccc12 | 0.2 | -0.6 | 7.2 | 0.5 | 7.2
